# PubChem BioAssay AID1159580 (chemical genetic matrix, 2015)
# Several values for one entry are separate records, joined by “and”; a condition that tells them apart may be missing. Equal values may be shown once. The whole screen tested about 5,500 compounds, of which about 2,000 (36%) were called active. Not shown: some 18% with an inconclusive outcome. The list shows a part of the results. A number with no mark means an inactive call. Cut-off read from the data, not from the text of the source: active = normalized growth mostly below about 0.91 (no sharp cut-off); inconclusive = no clear call, values can overlap the other calls; inactive = mostly above about 0.92.
# Assay: chemical genetic growth profiling, strain panel (AID 1159580);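 note: tested at 20 µM; growth read once vehicle control cultures reached saturation at 30 °C; 1 = growth at the plate median or of vehicle wells; lower values mean less growth of the strain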
# Conditions: S. cerevisiae deletion strains, growth OD
# [1] = locus YHR030C, strain SLT2, active compounds read low
# [2] = locus YHR079C, strain IRE1, active compounds read low
# [3] = locus YJL095W, strain BCK1, active compounds read low
# [4] = locus YJR066W, strain TOR1, active compounds read low
# [5] = locus YLR113W, strain HOG1, active compounds read low
# [6] = locus YNL183C, strain NPR1, active compounds read low
# [7] = locus YOR231W, strain MKK1, active compounds read low
# [8] = locus YPL256C, strain CLN2, active compounds read low
smiles,measurement,setting,value
COc1c(CC(=O)c2cc3c(cc2O)OC(C)(C)C(O)C3)ccc2c1C=CC(C)(C)O2 (stereo not drawn),normalized growth,"locus YBR021W, strain FUR4, active compounds read low",0.653 (active)
same,normalized growth,"locus YBR229C, strain ROT2, active compounds read low",0.998
same,normalized growth,"locus YCL029C, strain bik1, active compounds read low",0.975
same,normalized growth,"locus YDL035C, strain GPR1, active compounds read low",1.01
same,normalized growth,"locus YDL074C, strain BRE1, active compounds read low",0.926
same,normalized growth,"locus YDL101C, strain DUN1, active compounds read low",1.01
same,normalized growth,"locus YDL185W, strain tfp1, active compounds read low",1
same,normalized growth,"locus YDL192W, strain arf1, active compounds read low",0.96
same,normalized growth,"locus YDR101C, strain arx1, active compounds read low",0.974
same,normalized growth,"locus YDR162C, strain NBP2, active compounds read low",1.01
same,normalized growth,"locus YDR318W, strain mcm21, active compounds read low",0.984
same,normalized growth,"locus YDR388W, active compounds read low",0.994
same,normalized growth,"locus YDR502C, strain sam2, active compounds read low",1.01
same,normalized growth,"locus YEL061C, strain CIN8, active compounds read low",1.01
same,normalized growth,"locus YER110C, active compounds read low",1.01
same,normalized growth,"locus YER155C, strain BEM2, active compounds read low",0.989
same,normalized growth,"locus YER167W, strain BCK2, active compounds read low",1
same,normalized growth,"locus YGL078C, strain dbp3, active compounds read low",1.01
same,normalized growth,"locus YGL086W, strain mad1, active compounds read low",0.979
same,normalized growth,"locus YGL248W, strain PDE1, active compounds read low",1.02
same,normalized growth,"locus YGR078C, strain PAC10, active compounds read low",1.03
same,normalized growth,"locus YGR135W, strain pre9, active compounds read low",1.05
same,normalized growth,"locus YGR252W, strain gcn5, active compounds read low",0.937
same,normalized growth,[1],0.955
same,normalized growth,"locus YHR079C, strain IRE1 (second series), active compounds read low",1
same,normalized growth,[2],0.958
same,normalized growth,"locus YHR094C, strain hxt1, active compounds read low",1.01
same,normalized growth,"locus YHR129C, strain ARP1, active compounds read low",0.997
same,normalized growth,"locus YHR200W, strain rpn10, active compounds read low",1
same,normalized growth,"locus YIL066C, strain RNR3, active compounds read low",0.997
same,normalized growth,"locus YIL073C, strain SPO22, active compounds read low",1.05
same,normalized growth,"locus YIL125W, strain kgd1, active compounds read low",0.982
same,normalized growth,"locus YIR030C, strain dcg1, active compounds read low",0.987
same,normalized growth,[3],0.981 and 0.988
same,normalized growth,"locus YJL134W, strain LCB3, active compounds read low",0.996
same,normalized growth,"locus YJL168C, strain set2, active compounds read low",1.02
same,normalized growth,"locus YJL187C, strain SWE1 (second series), active compounds read low",1.02
same,normalized growth,[4],0.935
same,normalized growth,"locus YKL009W, strain mrt4, active compounds read low",0.992
same,normalized growth,"locus YKL068W, active compounds read low",1
same,normalized growth,"locus YKL085W, strain MDH1 (second series), active compounds read low",0.998
same,normalized growth,"locus YKL085W, strain MDH1, active compounds read low",0.998
same,normalized growth,"locus YKR001C, strain vps1, active compounds read low",0.961
same,normalized growth,"locus YLR039C, strain RIC1, active compounds read low",1.08
same,normalized growth,"locus YLR058C, strain SHM2, active compounds read low",0.999
same,normalized growth,"locus YLR102C, strain apc9, active compounds read low",0.992
same,normalized growth,[5],0.961
same,normalized growth,"locus YLR262C, strain YPT6, active compounds read low",1.02
same,normalized growth,"locus YLR268W, strain sec22, active compounds read low",0.977
same,normalized growth,"locus YLR371W, strain rom2, active compounds read low",0.998
same,normalized growth,"locus YLR418C, strain cdc73, active compounds read low",0.938
same,normalized growth,"locus YML016C, strain PPZ1, active compounds read low",0.999
same,normalized growth,"locus YML032C, strain rad52, active compounds read low",0.982
same,normalized growth,"locus YML124C, strain tub3, active compounds read low",0.984
same,normalized growth,"locus YMR078C, strain ctf18, active compounds read low",1
same,normalized growth,"locus YMR223W, strain ubp8, active compounds read low",1.01
same,normalized growth,"locus YMR263W, strain SAP30, active compounds read low",0.996
same,normalized growth,"locus YMR307W, strain GAS1, active compounds read low",0.807
same,normalized growth,"locus YNL067W, strain RPL9B, active compounds read low",1.01
same,normalized growth,"locus YNL128W, strain TEP1, active compounds read low",1.01
same,normalized growth,"locus YNL153C, strain GIM3, active compounds read low",1.06
same,normalized growth,[6],0.937
same,normalized growth,"locus YNL233W, strain BNI4, active compounds read low",0.997
same,normalized growth,"locus YNL250W, strain rad50, active compounds read low",1.06
same,normalized growth,"locus YNL271C, strain bni1, active compounds read low",0.996
same,normalized growth,"locus YNL298W, strain CLA4, active compounds read low",0.991
same,normalized growth,"locus YNL307C, strain MCK1, active compounds read low",0.988
same,normalized growth,"locus YNR052C, strain pop2, active compounds read low",0.993
same,normalized growth,"locus YOL012C, strain htz1",1.64
same,normalized growth,"locus YOL147C, strain pex11, active compounds read low",0.988
same,normalized growth,"locus YOR061W, strain CKA2, active compounds read low",0.996
same,normalized growth,"locus YOR069W, strain VPS5, active compounds read low",1
same,normalized growth,"locus YOR136W, strain idh2, active compounds read low",0.996
same,normalized growth,"locus YOR144C, strain elg1, active compounds read low",0.995
same,normalized growth,"locus YOR184W, strain ser1, active compounds read low",0.851 (active)
same,normalized growth,[7],0.951
same,normalized growth,"locus YOR316C, strain cot1, active compounds read low",0.998
same,normalized growth,"locus YPL055C, strain LGE1, active compounds read low",0.942
same,normalized growth,[8],0.962
same,normalized growth,"locus YPR119W, strain clb2, active compounds read low",0.999
same,normalized growth,"locus YPR141C, strain kar3, active compounds read low",1
same,normalized growth,"locus YPR163C, strain tif3, active compounds read low",0.988
same,normalized growth,"locus YPR167C, strain met16, active compounds read low",1
same,normalized growth,"strain wtn01, active compounds read low",0.972
COc1c(-c2coc3cc4c(cc3c2=O)CC(O)C(C)(C)O4)ccc2c1C=CC(C)(C)O2 (stereo not drawn),normalized growth,"locus YAL021C, strain ccr4, active compounds read low",0.992
same,normalized growth,"locus YAL026C, strain drs2, active compounds read low",0.978
same,normalized growth,"locus YAL030W, strain snc1, active compounds read low",0.996
same,normalized growth,"locus YBL061C, strain skt5, active compounds read low",0.983
same,normalized growth,"locus YBR009C, strain hhf1, active compounds read low",0.97
same,normalized growth,"locus YBR023C, strain chs3, active compounds read low",0.983
same,normalized growth,"locus YBR171W, strain sec66, active compounds read low",0.973
same,normalized growth,"locus YBR231C, strain swc5, active compounds read low",0.989
same,normalized growth,"locus YBR279W, strain paf1, active compounds read low",0.989
same,normalized growth,"locus YCL011C, strain gbp2, active compounds read low",0.992
same,normalized growth,"locus YCL016C, strain dcc1, active compounds read low",0.986
same,normalized growth,"locus YCL069W, strain vba3, active compounds read low",0.97
same,normalized growth,"locus YCR088W, strain abp1, active compounds read low",0.979
same,normalized growth,"locus YDL005C, strain med2, active compounds read low",0.972
same,normalized growth,"locus YDL040C, strain nat1, active compounds read low",0.987
same,normalized growth,"locus YDR001C, strain nth1, active compounds read low",0.979
same,normalized growth,"locus YDR069C, strain doa4, active compounds read low",1
same,normalized growth,"locus YDR137W, strain rgp1, active compounds read low",0.902
same,normalized growth,"locus YDR159W, strain sac3, active compounds read low",0.973
same,normalized growth,"locus YDR195W, strain ref2",1.05
same,normalized growth,"locus YDR297W, strain sur2, active compounds read low",0.978
same,normalized growth,"locus YDR334W, strain swr1, active compounds read low",0.958
same,normalized growth,"locus YDR335W, strain msn5, active compounds read low",0.974
same,normalized growth,"locus YDR392W, strain spt3, active compounds read low",0.829
same,normalized growth,"locus YEL003W, strain gim4, active compounds read low",0.99
same,normalized growth,"locus YEL037C, strain rad23, active compounds read low",0.973
same,normalized growth,"locus YEL061C, strain CIN8 (second series), active compounds read low",0.98
same,normalized growth,"locus YER015W, strain faa2, active compounds read low",0.991
same,normalized growth,"locus YER016W, strain bim1, active compounds read low",0.992
same,normalized growth,"locus YER111C, strain swi4, active compounds read low",0.973
same,normalized growth,"locus YER155C, strain BEM2 (second series), active compounds read low",0.967
same,normalized growth,"locus YFR010W, strain ubp6, active compounds read low",0.989
same,normalized growth,"locus YGL167C, strain pmr1, active compounds read low",0.969
same,normalized growth,"locus YGL173C, strain kem1, active compounds read low",0.989
same,normalized growth,"locus YGL227W, strain vid30, active compounds read low",0.992
same,normalized growth,"locus YGL240W, strain doc1, active compounds read low",0.979
same,normalized growth,"locus YGL253W, strain hxk2, active compounds read low",0.983
same,normalized growth,"locus YHR013C, strain ard1, active compounds read low",0.954
same,normalized growth,"locus YHR027C, strain rpn1, active compounds read low",1
same,normalized growth,[1],0.932
same,normalized growth,[2],0.929
same,normalized growth,"locus YHR142W, strain chs7, active compounds read low",0.942
same,normalized growth,"locus YJL092W, strain hpr5, active compounds read low",0.99
same,normalized growth,"locus YJL095W, strain BCK1 (second series), active compounds read low",0.983
same,normalized growth,[3],0.94
same,normalized growth,"locus YJL115W, strain asf1, active compounds read low",0.971
same,normalized growth,"locus YJL129C, strain trk1, active compounds read low",0.887
same,normalized growth,"locus YJL154C, strain vps35, active compounds read low",0.97
same,normalized growth,"locus YJL164C, strain tpk1, active compounds read low",0.974
same,normalized growth,"locus YJL166W, strain qcr8, active compounds read low",0.979
same,normalized growth,"locus YJL187C, strain SWE1, active compounds read low",0.991
same,normalized growth,[4],0.865
same,normalized growth,"locus YKL160W, strain elf1, active compounds read low",0.992
same,normalized growth,"locus YKR026C, strain gcn3, active compounds read low",0.957
same,normalized growth,"locus YKR091W, strain srl3, active compounds read low",0.992
same,normalized growth,"locus YLL001W, strain dnm1, active compounds read low",0.991
same,normalized growth,"locus YLL026W, active compounds read low",0.989
same,normalized growth,"locus YLL041C, strain sdh2, active compounds read low",1.01
same,normalized growth,"locus YLR027C, strain aat2, active compounds read low",0.996
same,normalized growth,[5],0.996
same,normalized growth,"locus YLR221C, strain rsa3, active compounds read low",0.991
same,normalized growth,"locus YLR258W, strain gsy2, active compounds read low",0.965
same,normalized growth,"locus YLR262C, strain YPT6 (second series), active compounds read low",0.877
same,normalized growth,"locus YLR320W, strain mms22, active compounds read low",0.962
same,normalized growth,"locus YLR342W, strain FKS1, active compounds read low",0.98
same,normalized growth,"locus YLR357W, strain rsc2, active compounds read low",0.967
same,normalized growth,"locus YLR370C, strain arc18, active compounds read low",0.995
same,normalized growth,"locus YLR384C, strain iki3, active compounds read low",0.976
same,normalized growth,"locus YML120C, strain ndi1, active compounds read low",1.01
same,normalized growth,"locus YMR058W, strain fet3, active compounds read low",0.993
same,normalized growth,"locus YMR125W, strain sto1, active compounds read low",0.988
same,normalized growth,"locus YMR129W, active compounds read low",0.982
same,normalized growth,"locus YMR205C, strain PFK2, active compounds read low",0.961
same,normalized growth,"locus YMR231W, strain pep5, active compounds read low",0.963
same,normalized growth,"locus YNL071W, strain lat1, active compounds read low",0.975
same,normalized growth,[6],0.922
same,normalized growth,"locus YNL209W, strain ssb2, active compounds read low",1
same,normalized growth,"locus YNL248C, strain rpa49, active compounds read low",0.971
same,normalized growth,"locus YNL322C, strain KRE1 (second series), active compounds read low",1.02
same,normalized growth,"locus YNR049C, strain mso1, active compounds read low",0.99
same,normalized growth,"locus YOR001W, strain rrp6, active compounds read low",0.973
same,normalized growth,"locus YOR070C, strain gyp1, active compounds read low",0.992
same,normalized growth,"locus YOR080W, strain dia2, active compounds read low",0.994
same,normalized growth,"locus YOR083W, strain WHI5, active compounds read low",0.978
same,normalized growth,"locus YOR106W, strain vam3, active compounds read low",0.962
same,normalized growth,[7],0.94
same,normalized growth,"locus YOR265W, strain rbl2, active compounds read low",0.98
same,normalized growth,"locus YOR270C, strain vph1, active compounds read low",0.608 (active)
same,normalized growth,"locus YOR290C, strain snf2, active compounds read low",0.955
same,normalized growth,"locus YPL051W, strain arl3, active compounds read low",0.972
same,normalized growth,"locus YPL078C, strain atp4, active compounds read low",0.972
same,normalized growth,"locus YPL106C, strain sse1, active compounds read low",1.01
same,normalized growth,"locus YPL240C, strain hsp82, active compounds read low",0.982
same,normalized growth,[8],0.922
